Screens from PubChem BioAssay.
Shown are actives, neighbours in structure and some others; about 2.1% of the full set was active somewhere.
ADAM10 inh: human ADAM10 inhibitors, primary screen, biochemical, QFRET, HTS; 370,000 tested, 0.62% active; Disintegrin and metalloproteinase domain-containing protein 10 (Homo sapiens), O14672; recombinant ADAM10, EDANS/DABCYL FRET peptide cleavage, 3 h; inhibition, % at 7 µM;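 active = inhibition above a per-campaign cutoff equal to the mean of compounds falling between control-based bounds plus 3 SD, cut at about 20% in these data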;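 also: 0% = DMSO wells while the 100% control is not disclosed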
PLC-gamma1 inh: PLC-gamma1 enzyme inhibitors, primary screen, biochemical, fluorescence, purified enzyme | 1-phosphatidylinositol 4,5-bisphosphate phosphodiesterase gamma-1 (Homo sapiens), P19174 | fluorogenic substrate | inhibition, % at 12.2 µM | 370,000 tested, 0.84% active | AID 720700, 2013; in the data active = inhibition above about 9.5%
ADAM17 inh: ADAM17 inhibitors, primary screen, biochemical, QFRET; recombinant ADAM17, EDANS/DABCYL FRET peptide cleavage; 370,000 tested, 0.83% active; Disintegrin and metalloproteinase domain-containing protein 17 (Homo sapiens), P78536; inhibition, % at 6.95 µM;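 active = inhibition above the mean of compounds lying between control limits plus 3 SD, set per campaign, cut at about 8.5% in these data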;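 also: 0% = DMSO-only wells as the low control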
Rce1 inhib: yeast Rce1p protease inhibitors, primary screen, biochemical, fluorescence, cell-free homogeneous; CAAX prenyl protease 2 (Saccharomyces cerevisiae (strain ATCC 204508 / S288c)), Q03530; 290,000 tested, 0.27% active; yeast membranes, quenched prenylated peptide cleavage fluorescence; calls only; AID 2563, 2010;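 active = fall in fluorescence gain of 50% or more versus controls, with final raw signal at or below 3038400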;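 also: plate controls were neutral control wells for no effect and wells lacking membranes for full effect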
Target sequence (Q03530 whole entry, looked up): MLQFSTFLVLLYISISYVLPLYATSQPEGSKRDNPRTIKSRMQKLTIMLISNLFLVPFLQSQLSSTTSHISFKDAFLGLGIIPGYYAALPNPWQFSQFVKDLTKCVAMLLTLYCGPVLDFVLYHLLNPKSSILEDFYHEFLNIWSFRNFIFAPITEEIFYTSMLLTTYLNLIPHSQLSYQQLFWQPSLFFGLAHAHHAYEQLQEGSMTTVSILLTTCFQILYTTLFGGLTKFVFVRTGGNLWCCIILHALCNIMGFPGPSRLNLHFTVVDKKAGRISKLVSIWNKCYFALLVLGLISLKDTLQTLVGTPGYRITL
PLCb3 inh: human PLC-beta3 inhibitors, primary screen, biochemical, fluorescence; 1-phosphatidylinositol 4,5-bisphosphate phosphodiesterase beta-3 (Homo sapiens), Q01970; 370,000 tested, 0.18% active; inhibition, % at 12.2 µM; Purified PLC-beta3, fluorogenic substrate; AID 720704, 2013; in the data active = inhibition above about 11%;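 also: 0% = median of compound wells on plate and 100% = full blocker control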
ADAM10 counter: ADAM10 inhibitors, counter-screen for ADAM17 exosite inhibitor project, biochemical, FRET, human ADAM10. shares compounds with ADAM17 inh. inhibition, % at 6.95 µM. AID 743256, 2014. 2,900 tested, 47% active. recombinant ADAM10, EDANS/DABCYL FRET peptide cleavage, 3 h;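 active = mean inhibition over the triplicate runs exceeds the activity threshold set in the earlier primary screen, cut at about 20% in these data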;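 also: 0% = DMSO wells and 100% = marimastat wells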
ADAM17 confirm: ADAM17 inhibitors, hit retest, confirmation, biochemical, QFRET peptide cleavage. shares compounds with ADAM17 inh. 2,900 tested, 65% active. inhibition, % at 6.95 µM. recombinant ADAM17, EDANS/DABCYL QFRET peptide cleavage;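 active = mean inhibition across replicates above the hit cutoff set in the primary screen, cut at about 8.5% in these data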;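 also: 0% = DMSO wells and 100% = marimastat wells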
* hit, by the source's call; i = inactive; x = not tested or not shown; + = active, no number; ! = not confirmed by another sample.

SMILES | ADAM10 inh | PLC-gamma1 inh | ADAM17 inh | Rce1 inhib | PLCb3 inh | ADAM10 counter | ADAM17 confirm
CCc1c(-c2cccc(OC)c2)ncn1Cc1cccc(-c2ccccc2)c1 | 8 | 1 | 4 | x | -7 | x | x
CCC(C(=O)O)N1C(=O)/C(=C/c2cccn2C)SC1=S (stereo unspecified) | 19 | 3 | 8.8* | x | -10 | 17 | 12*
CC(=O)OCC(=O)[C@@]12OC3(CCCC3)O[C@@H]1C[C@H]1[C@@H]3CCC4=CC(=O)C=C[C@]4(C)[C@@]3(F)[C@@H](O)C[C@@]12C | 19 | 6 | 8.7* | + | 0 | 8 | 6
CC(=O)Nc1ccccc1OCC(=O)NC1CCCCC1C (stereo unspecified) | 0 | -1 | -1 | x | -1 | x | x
C=CCN=C1NC(c2ccc(C(F)(F)F)cc2)C(C(=O)OC)=C(C)N1C (stereo unspecified) | -8 | -2 | -5 | x | -2 | x | x
Cc1cc(OCC(=O)OCC(=O)NCC2CCCO2)ccc1Cl (stereo unspecified) | -13 | 0 | 0 | x | -9 | x | x
Cc1[nH]c2ccccc2c1C(=O)COC(=O)c1c(-c2ccccc2Cl)noc1C | 20 | -2 | 9.5* | i | 0 | 33* | 18*
COc1ccc(NC(=O)N(C)C[C@H]2Oc3c(NC(=O)c4nc5ccccc5s4)cccc3C(=O)N([C@@H](C)CO)C[C@H]2C)cc1 | 18 | -11 | 12* | x | -28 | 25* | 13*
COCC(C)NCc1ccc(OC)c(Br)c1 (stereo unspecified) | -1 | -1 | -2 | i | -5 | x | x
C[C@H](NC(=O)c1nc[nH]c1C(=O)NC(c1ccccc1)c1ccccc1)C(=O)OCc1ccccc1 | 14 | -7 | 9.3* | i | -4 | 3 | 12*
O=C(NC1CCC1)c1ccc(C#Cc2cccc(F)c2)nc1 | -1 | 1 | -1 | x | -1 | x | x
C=CC[C@@H](CC(=O)N(CCO)Cc1ccccc1)C(=O)N[C@H](C)COC(=O)[C@@H](CC=C)Cc1ccc(F)cc1 | 6 | 1 | 2 | x | 0 | x | x
CCOc1cc(S(=O)(=O)n2cc(-c3ccc(F)cc3)c(N)n2)cc(OCC)c1OCC | 18 | 3 | 11* | i | 6 | 31* | 18*
CC(C)(C)OC(=O)N(Cc1ccccc1)Cc1ccccc1OCc1cccc(NC(=O)C2CCC2)c1 | -8 | 0 | -3 | x | -1 | x | x
COc1ccc(CCNC(=O)c2ccc(OC)c(OC)c2)cc1OC | 1 | -1 | -2 | x | -2 | x | x
CCOC(=O)C1=C(C)NC(C)=C(C(=O)OCC)C1c1ccc([N+](=O)[O-])s1 | -6 | -3 | 9.2*! | i | -2 | 24* | 12*
CC(C)N(c1ccccc1)c1ccc(NC(=O)COC(=O)CCN2C(=O)c3cccc([N+](=O)[O-])c3C2=O)cc1 | 11 | 4 | 8.7* | i | 2 | 25* | 15*
O=C(Cc1noc2ccccc12)NNC(=S)Nc1ccc(Cl)cc1 | 14 | 8 | 12* | i | -4 | 3 | 1
CCOc1cccc(C(=O)Nc2ccc3ccccc3c2)c1 | 10 | -4 | 7 | i | -8 | x | x
C=CCn1c(NC(C)c2cc(Cl)ccc2O)nc2ccccc21 (stereo unspecified) | -3 | 5 | 6 | i | -2 | x | x
C[C@H]1CN([C@@H](C)CO)C(=O)CCCn2cc(nn2)CO[C@@H]1CN(C)C(=O)Nc1ccc2c(c1)OCO2 | -8 | -8 | -5 | x | -16 | x | x
CCCCN1C(=O)C(=O)NC[C@@H]1Cc1ccc(O)cc1 | -6 | -1 | -3 | x | 5 | x | x
COc1ccc(C(=O)NCCCn2nc(C)cc2C)cc1S(=O)(=O)N1CCOCC1 | 3 | -2 | -4 | x | -6 | x | x
O=[N+]([O-])c1ccc(CSc2nnc(-c3cccc(Cl)c3)n2Cc2ccco2)cc1 | 7 | 3 | 5 | x | 2 | x | x
CC(C)(C)OC(=O)N(Cc1ccccc1)Cc1ccccc1OCc1cccc(NC(=O)C2CC2)c1 | 9 | 4 | 9.5* | x | -2 | 20* | 18*
SMILES | ADAM10 inh | PLC-gamma1 inh | ADAM17 inh | Rce1 inhib | PLCb3 inh | ADAM10 counter | ADAM17 confirm
C#Cc1ccc([C@H]2C=C(C(=O)N3CCN(Cc4ccccc4)CC3)O[C@@H](OCC)[C@@H]2CCCO)cc1 | 0 | 0 | -4 | i | -3 | x | x
O=C(CCCOc1ccccc1)Nc1cccc(S(=O)(=O)N2CCCCCC2)c1 | 5 | 0 | 2 | x | -5 | x | x
Cc1cc(-c2ccccc2)nc(N/N=C/c2ccccc2)n1 | 0 | -22 | 1 | i | -31 | x | x
COc1ccc(NC(=O)C(OC(=O)c2ccc([N+](=O)[O-])o2)c2ccccc2)cc1Cl (stereo unspecified) | 5 | -2 | 9.8* | i | -2 | 25* | 12*
COc1ccc(C(=O)c2c[nH]c(C(=O)N=CN(C)C)c2)cc1 | -3 | -1 | -2 | i | -3 | x | x
Cc1cc(C)c2c(=O)[nH][nH]c2n1 | 5 | -1 | 12* | x | -2 | 1 | 7
N=C(N)SCc1ccccc1Cl | -4 | 2 | 9.4* | i | 2 | 8 | 4
CC1=C(C(=O)N(C)C)CC(CC(=O)NCCCCc2ccccc2)C(=O)N1Cc1ccc(C(C)(C)C)cc1 (stereo unspecified) | -2 | 6 | 11* | x | -2 | 26* | 12*
CN(C)c1ccc(P(=O)(OCc2ccccc2)C(O)c2ccccc2)cc1 (stereo unspecified) | 7 | 0 | 1 | i | -6 | x | x
CCN1C(=O)N[C@@H](CCc2ccccc2)[C@@H](C(=O)OC)[C@H]1C | -1 | 4 | 9.8* | i | 7 | 7 | 7
CCOC(=O)C1CCCN(C(=O)c2ccc3c(c2)C(C)(C)CCC3(C)C)CC1 (stereo unspecified) | 0 | 1 | 4 | x | 7 | x | x
Cc1ccc(NC(=O)COc2ccc(Br)cc2CO)cc1 | 9 | 3 | 9.3* | i | 1 | -6 | 0
O=C(N[C@@H](Cc1cccnc1)C(=O)N1CCC[C@H]1C(=O)NCCc1ccccc1Cl)c1cccs1 | 2 | 0 | -1 | x | 0 | x | x
COC(=O)[C@]12C[C@H](CC(=O)N3CCN(C(=O)c4ccco4)CC3)C(=O)N(CCC3=CCCCC3)C1=C[C@H](C(C)C)O[C@@H]2C1CC1 | 1 | 2 | -1 | x | 0 | x | x
O[C@H]1C[C@H](c2ccccc2)N(CC2CCCCC2)C[C@@H]1n1cc(C2CC2)nn1 | 18 | 5 | 9.0* | x | 0 | 21* | 13*
